Results filed as inconclusive are left out. Entries that show only a call come without a potency. Activity calls are given as the source filed them. Calls follow the shape of the dose curve; as a rule, active = well fitted cell-killing curve with a large enough effect; inconclusive = small, poorly fitted or top-dose-only effect, or effect the other way; inactive = no such curve, though single readings can be large or run the other way.
test: Quantitative High-Throughput drug screen in 47 multiple myeloma cell lines against the NCATS MIPE library collection: Karpas620_DSMZ cell viability assay (AID 1918959); settings: Karpas620 myeloma viability, CellTiter-Glo ATP luminescence, 48 h; series mostly up to 45.8 µM; also: nearly all actives have a fitted effect of over 30% in size
Source text: PI: Beverly A. Mock Ph.D.
Laboratory of Cancer Biology and Genetics,
Center for Cancer Research, National Cancer Institute,
National Institute of Health, Bethesda, Maryland
Drug resistance and disease progression are common in multiple myeloma (MM) patients, underscoring the need for new therapeutic combinations. […] We hypothesized that effective combinations would reduce MYC expression and enhance p16 activity. […] These preclinical data identify potentially useful drug combinations for evaluation in drug-resistant MM and reveal potential mechanisms of combined drug sensitivity.
Described herein is the primary MIPE qHTS used to cherrypick compounds. Validated compounds were then further tested for potential synergistic activiy.
[1] Peat TJ, Gaikwad SM, Dubois W, Gyabaah-Kessie N, Zhang S, Gorjifard S, Phyo Z, Andres M, Hughitt VK, Simpson RM, Miller MA, Girvin AT, Taylor A, Williams D, D'Antonio N, Zhang Y, Rajagopalan A, Flietner E, Wilson K, Zhang X, Shinn P, Klumpp-Thomas C, McKnight C, Itkin Z, Chen L, Kazandijian D, Zhang J, Michalowski AM, Simmons JK, Keats J, Thomas CJ, Mock BA. Drug combinations identified by high-throughput screening promote cell cycle transition and upregulate Smad pathways in myeloma. Cancer Lett. 2023 Aug 1;568:216284. doi: 10.1016/j.canlet.2023.216284. Epub 2023 Jun 24. PMID: 37356470; PMCID: PMC10408729.
SEQUENCE No. (e.g., 1, 2, 3, etc.); […] (e.g., Cells, Incubation, Reagent, etc.); VALUE and DESCRIPTION.
1; Cells; 5 uL; white, solid bottom 1536-well Greiner assay plate.
2; Compounds; 23 nL; Kalypsis pin tool (Wako USA) equipped with a 1536-well pin head to transfer to the assay plates.
3; Incubation; 48 hours; 37C incubation.
4; Reagent;5uL; CellTiter Glo (Promega).
5; Detector; 425V; Luminescence; Viewlux PerkinElmer.
NOTES (numbers refer to Sequence numbers above)
1. The cell-based screening methods employed in this study were like those previously published. Briefly, the corresponding myeloma cell lines were screened in 1,536-well plates with 500 cells, 5-uL per well for inhibition of cell viability (assessed by measuring ATP levels with CellTiterGlo).
2. NCATS MIPE 4.0 library of approved and investigational drugs were added using the Kalypsis pin tool. Wells treated with DMSO only for 100% viability and media only wells for 0% viability were used as controls.
3. The assay plates were covered and incubated for 48 hours in a 37C, 5% CO2 incubator with controlled humidity.
4. After 48 hours, CellTilter-GloTM luminescent substrate mix (Promega) reagent was added to the assay plate and plates we incubated for 5 min at room temperature.
5. Signal was measured as median relative luminescence units on a ViewLux (PerkinElmer) multiplate reader.
[1] Heske CM, Davis MI, Baumgart JT, Wilson K, Gormally MV, Chen L, Zhang X, Ceribelli M, Duveau DY, Guha R, Ferrer M, Arnaldez FI, Ji J, Tran HL, Zhang Y, Mendoza A, Helman LJ, Thomas CJ. Matrix Screen Identifies Synergistic Combination of PARP Inhibitors and Nicotinamide Phosphoribosyltransferase (NAMPT) Inhibitors in Ewing Sarcoma. Clin Cancer Res. 2017 Dec 1;23(23):7301-7311. doi: 10.1158/1078-0432.CCR-17-1121. Epub 2017 Sep 12. PMID: 28899971; PMCID: PMC6636827.
Potency is read from the fitted curve at half-maximal effect.

SMILES	Potency
CS(=O)(=O)Oc1ccc2c(NC(N)=O)c(C(=O)c3ccc(Cl)cc3Cl)oc2c1	10.5 µM (active)
COc1c(Cl)cc2c([nH]c3cnccc32)c1NC(=O)c1cccnc1C	18.7 µM (active)
NNCCc1ccccc1	16.6 µM (active)
Cn1c(=O)c(F)c(Nc2ccc(I)cc2F)c2c(=O)n(C[C@@H](O)CO)cnc21	0.0118 µM (active)
CC[C@H](Nc1ncnc2nc[nH]c12)c1nc2cccc(F)c2c(=O)n1-c1ccccc1	inactive
CC(C)(C)NCC(O)c1ccc(O)c(CO)c1 (stereo not given)	inactive
NC(N)=NC(=O)c1nc(Cl)c(N)nc1N	inactive
Nc1nc2ccc(OC(F)(F)F)cc2s1	inactive
CCc1cncnc1N1CCN(Cc2nc3ccc(C(F)(F)F)cc3[nH]2)CC1	7.43 µM (active)
Cc1cc(C=c2sc3nc4ccccc4n3c2=O)c(C)n1-c1ccccc1	inactive
CCCCNc1cc(C(=O)O)cc(S(N)(=O)=O)c1Oc1ccccc1	inactive
Cc1oncc1C(=O)Nc1ccc(C(F)(F)F)cc1	inactive
c1ccc([C@H]2CN3CCSC3=N2)cc1	inactive
Cc1ccccc1C(OCCN(C)C)c1ccccc1 (stereo not given)	inactive
Cc1ccc(-n2nc(C(C)(C)C)cc2NC(=O)Nc2ccc(OCCN3CCOCC3)c3ccccc23)cc1	16.6 µM (active)
CC(C)(Sc1ccc(CCN(CCCCC2CCCCC2)C(=O)NC2CCCCC2)cc1)C(=O)O	inactive
NC(=O)C1CCCc2c1[nH]c1ccc(Cl)cc21 (stereo not given)	18.7 µM (active)
Clc1ccc(Nc2nnc(Cc3ccncc3)c3ccccc23)cc1	1.66 µM (active)
O=C1CCC(N2C(=O)c3ccccc3C2=O)C(=O)N1 (stereo not given)	inactive
COc1ccc(-c2oc3cc(OC)ccc3c2C(=O)c2ccc(C#N)cc2)cc1	1.66 µM (active)

SMILES	Potency
Cc1cnc(NC(=O)C2=C(O)c3ccccc3S(=O)(=O)N2C)s1	inactive
Cn1cc(-c2ccc3nnc(C(F)(F)c4ccc5ncccc5c4)n3n2)cn1	inactive
Nc1nccc(-c2ccc3noc(-c4ccc(Cl)cc4)c3c2)n1	inactive
COc1ccc2c3n(c(=NC(=O)c4cccnc4)nc2c1OC)CCN3	7.43 µM (active)
CCOc1cc(N2CCC(O)CC2)ccc1Nc1ncc2c(n1)N(C)c1ccccc1C(=O)N2C	0.332 µM (active)
COc1cc(Oc2ccnc3cc(OC)c(OC)cc23)ccc1NC(=O)NC(C)c1nccs1 (stereo not given)	7.43 µM (active)
O=c1n(CCCN2CCN(c3cccc(Cl)c3)CC2)nc2ccccn12	inactive
N[C@@H]1CONC1=O	inactive
Cc1cnc(Nc2ccc(OCCN3CCCC3)cc2)nc1Nc1cccc(S(=O)(=O)NC(C)(C)C)c1	1.48 µM (active)
COc1cc(F)c(F)c(Nc2ccc(I)cc2F)c1NS(=O)(=O)C1(C[C@H](O)CO)CC1	20.9 µM (active)
CC1(C)SCCN(S(=O)(=O)c2ccc(OCC#CCO)cc2)[C@@H]1C(=O)NO	inactive
CCCC(CCC)C(=O)O	inactive
O=C1CCc2cc(OCCCCc3nnnn3C3CCCCC3)ccc2N1	inactive
Oc1ccc(C2CNCCc3c2cc(O)c(O)c3Cl)cc1 (stereo not given)	inactive
OC(CCN1CCCCC1)(c1ccccc1)C1CC2C=CC1C2 (stereo not given)	inactive
O=C(Nc1cccnc1)N1CCC(Cc2cccc(Oc3ccc(C(F)(F)F)cn3)c2)CC1	14.8 µM (active)
CC(C[N+](C)(C)C)OC(N)=O (stereo not given)	inactive
O=C(O)[C@@H](c1ccc(OCc2ccc3ccccc3n2)cc1)C1CCCC1	inactive
NCCc1ccc(O)c(O)c1	20.9 µM (active)
CCOc1cc(C(=O)Nc2ccc(Cl)c(-c3nc4ccccc4[nH]3)c2)cc(OCC)c1OCC	13.2 µM (active)

— PubChem BioAssay (NCATS)
